Experimental data: PubChem BioAssay (NCATS)
Inconclusive results are not listed. A call without a number means that no potency is given here. Values without a mark were called inactive. Activity calls are given as the source filed them. Unless noted, calls come from the whole dose curve.

Assays:
[1] = qHTS for Inhibitors of the Functional Ribonucleoprotein Complex (vRNP) of Lassa (LASV) Arenavirus: LASV Primary Screen - GLuc reporter signal (AID 1347082; calls by dose curve; tested in HEK293 reporter line; note: nearly all actives have a fitted effect of over 60% in size; for activity change, negative = inhibition: series mostly up to about 57 µM)
[2] = qHTS for Inhibitors of the Functional Ribonucleoprotein Complex (vRNP) of Lassa (LASV) Arenavirus: Viability assay - alamar blue signal for LASV Primary Screen (AID 1347083; calls by dose curve; tested in HEK293 reporter line; note: nearly all actives have a fitted effect of over 80% in size; for activity change, negative = reduced viability: series mostly up to about 57 µM)
[3] = qHTS for Inhibitors of the Functional Ribonucleoprotein Complex (vRNP) of Lymphocytic Choriomeningitis Arenaviruses (LCMV): Viability assay - alamar blue signal for LCMV Primary Screen (AID 1347085; calls by dose curve; tested in HEK293 reporter line; note: nearly all actives have a fitted effect of over 80% in size; for activity change, negative = lower viability: series mostly up to about 57 µM)
[4] = biological target: Nucleoprotein (Lymphocytic choriomeningitis virus (strain Armstrong)) (UniProt P09992); test: qHTS for Inhibitors of the Functional Ribonucleoprotein Complex (vRNP) of Lymphocytic Choriomeningitis Arenaviruses (LCMV): LCMV Primary Screen - GLuc reporter signal (AID 1347086); note: nearly all actives have a fitted effect of over 70% in size; for activity change, negative = inhibition: series mostly up to about 57 µM
Potency is the fitted concentration of half-maximal effect.

Sequence of Nucleoprotein (Lymphocytic choriomeningitis virus (strain Armstrong)) (P09992 whole entry, looked up): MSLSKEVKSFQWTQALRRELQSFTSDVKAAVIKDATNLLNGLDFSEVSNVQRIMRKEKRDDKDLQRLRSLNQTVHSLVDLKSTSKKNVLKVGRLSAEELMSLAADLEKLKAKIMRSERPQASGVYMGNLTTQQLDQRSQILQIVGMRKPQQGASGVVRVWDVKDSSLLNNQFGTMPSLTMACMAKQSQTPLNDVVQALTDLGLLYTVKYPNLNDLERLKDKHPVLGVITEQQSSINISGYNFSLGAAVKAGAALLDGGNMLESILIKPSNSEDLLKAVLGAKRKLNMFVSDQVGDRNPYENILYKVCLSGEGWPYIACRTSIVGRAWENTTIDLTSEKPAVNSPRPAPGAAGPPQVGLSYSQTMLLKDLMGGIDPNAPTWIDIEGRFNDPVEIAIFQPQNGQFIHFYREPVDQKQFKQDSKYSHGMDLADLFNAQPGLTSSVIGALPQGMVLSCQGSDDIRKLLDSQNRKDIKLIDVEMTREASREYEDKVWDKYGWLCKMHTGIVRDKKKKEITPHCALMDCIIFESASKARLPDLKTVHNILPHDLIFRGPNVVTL

Row | Compound | Potency [1] | Potency [2] | Potency [3] | Potency [4] | activity change, negative = inhibition [1] | activity change, negative = reduced viability [2] | activity change, negative = lower viability [3] | activity change, negative = inhibition [4]
1 | C=C(C)c1cc2c(ccc3ccc(=O)oc32)o1 | inactive | inactive | inactive | inactive | – | – | – | –
2 | NC(=O)c1ncn([C@@H]2O[C@H](CO)[C@@H](O)[C@@H]2O)c1N | inactive | inactive | inactive | inactive | – | – | – | –
3 | CCCC1CCCC(=O)O1 (stereo not given) | inactive | inactive | inactive | inactive | – | – | – | –
4 | O=C(C=CC=Cc1ccc2c(c1)OCO2)N1CCCCC1 | inactive | inactive | inactive | inactive | – | – | – | –
5 | O=C1CCCCCCCCCCCCCC1 | inactive | inactive | inactive | inactive | – | – | – | –
6 | Cc1cc(Cn2cnc3c2C[C@@H](C(=O)O)N(C(=O)C(c2ccccc2)c2ccccc2)C3)ccc1N | inactive | inactive | inactive | inactive | – | – | – | –
7 | CC/C=C\C[C@H](O)/C=C/C=C\C/C=C\C/C=C\CCCC(=O)O | – | – | – | – | -0.193% [at 0.757 µM] | 19.4% [at 0.757 µM] | 7.46% [at 0.757 µM] | 12.1% [at 0.757 µM]
8 | C[C@@H]1CC[C@]2(C(=O)O[C@@H]3O[C@H](CO)[C@@H](O)[C@H](O)[C@H]3O)CC[C@]3(C)C(=CCC4[C@@]5(C)CC[C@H](O[C@@H]6OC[C@H](O)[C@H](O[C@@H]7O[C@H](CO)[C@@H](O)[C@H](O)[C@H]7O)[C@H]6O)C(C)(C)C5CC[C@]43C)C2[C@]1(C)O (stereo not given in full) | inactive | inactive | inactive | inactive | – | – | – | –
9 | N[C@H](CSSC[C@@H](N)C(=O)O)C(=O)O | inactive | inactive | inactive | inactive | – | – | – | –
10 | CC1=CC[C@@]23C[C@@H]1C(C)(C)[C@@H]2CC[C@H]3C | inactive | inactive | inactive | inactive | – | – | – | –
11 | CCCCC/C=C\C=C\C(=O)OCC | inactive | inactive | inactive | inactive | – | – | – | –
12 | C=CCc1c(OC)ccc2ccc(=O)oc12 | inactive | inactive | inactive | inactive | – | – | – | –
13 | C[C@]12O[C@H](C[C@@]1(O)C(=O)O)n1c3ccccc3c3c4c(c5c6ccccc6n2c5c31)CNC4=O | – | – | – | – | -19.8% [at 5.82 µM] | -37.8% [at 5.82 µM] | 6.16% [at 5.82 µM] | 25.9% [at 5.82 µM]
14 | C=C(CC[C@]12OC(C(=O)O)C(O)(C(=O)O)C(C(=O)O)(O1)C(OC(=O)/C=C/[C@@H](C)C[C@@H](C)CC)C2O)[C@@H](OC(C)=O)[C@H](C)Cc1ccccc1 (stereo not given in full) | inactive | inactive | inactive | inactive | – | – | – | –
15 | CC(C)CC[C@@H](O)[C@](C)(O)C1CC[C@@]2(O)C3=CC(=O)[C@@H]4C[C@@H](O)[C@@H](O)C[C@]4(C)C3CC[C@]12C (stereo not given in full) | inactive | inactive | inactive | inactive | – | – | – | –
16 | CCCCCCCCCCCCCCCCCCOS(=O)(=O)O | inactive | inactive | inactive | inactive | – | – | – | –
17 | C/C=C(\C)C(=O)OC(C)(C)[C@H]1Cc2cc3ccc(=O)oc3cc2O1 | inactive | inactive | inactive | inactive | – | – | – | –
18 | CCCCC[C@H](O)C=C[C@H]1[C@H](O)CC(=O)[C@H]1CCCCCCC(=O)O | inactive | inactive | inactive | inactive | – | – | – | –
19 | O=C1c2c(O)cc(O)cc2O[C@@]12c1c(cc(O)c3c1O[C@H](c1ccc(O)cc1)[C@@H](O)C3)O[C@@H]2c1ccc(O)cc1 | inactive | inactive | inactive | inactive | – | – | – | –
20 | C#CCCC/C(=C\C(=O)N(C)[C@H](C(=O)N(C)[C@H](C(=O)N(C)[C@H](C(=O)N(C)[C@H](C(N)=O)C(C)C)C(C)C)C(C)C)C(C)C)OC | inactive | inactive | inactive | inactive | – | – | – | –

Row | Compound | Potency [1] | Potency [2] | Potency [3] | Potency [4] | activity change, negative = inhibition [1] | activity change, negative = reduced viability [2] | activity change, negative = lower viability [3] | activity change, negative = inhibition [4]
21 | COc1cc(/C=C/C(=O)OC[C@H]2O[C@H](OC3(CO)OC(CO)C(O)C3O)[C@H](O)[C@@H](O)[C@@H]2O)ccc1O (stereo not given in full) | inactive | inactive | inactive | inactive | – | – | – | –
22 | CSC(=S)NCc1c[nH]c2ccccc12 | inactive | inactive | inactive | inactive | – | – | – | –
23 | NCCC(=O)c1ccccc1N | inactive | inactive | inactive | inactive | – | – | – | –
24 | O=C(CCCCO)CCCCCCCC[C@H]1N[C@H](CO)[C@H](O)[C@@H]1O[C@@H]1O[C@H](CO)[C@@H](O)[C@H](O)[C@H]1O | inactive | inactive | inactive | inactive | – | – | – | –
25 | Cn1c(N2CCCCS2(=O)=O)nc(C(=O)NCc2ccc(F)cc2)c(O)c1=O | inactive | inactive | inactive | inactive | – | – | – | –
26 | CC1(C)Oc2ccc3ccc(=O)oc3c2[C@@H](O)[C@H]1O | inactive | inactive | inactive | inactive | – | – | – | –
27 | COc1c2n(C)ccc3c-2n(c(=O)c1=O)c1ccccc31 | inactive | inactive | inactive | inactive | – | – | – | –
28 | COc1cccc(OC)c1C(=O)O | inactive | inactive | inactive | inactive | – | – | – | –
29 | COc1cc2oc(=O)ccc2cc1[C@H](O)[C@@H](O)C(C)(C)O | inactive | inactive | inactive | inactive | – | – | – | –
30 | C/C=C(/C)C(=O)O[C@@H]([C@H](O)c1cc2ccc(=O)oc2cc1OC)C(C)(C)O[C@@H]1O[C@H](CO)[C@@H](O)[C@H](O)[C@H]1O | inactive | inactive | inactive | inactive | – | – | – | –
31 | C=C[C@]1(C)C=C2C(=O)[C@@]3(O)OC(=O)[C@@]4(CCCC(C)(C)[C@H]34)[C@@]2(O)CC1 | inactive | inactive | inactive | inactive | – | – | – | –
32 | CC1=CC(=O)/C(=C(/C)O)C(=O)O1 | inactive | inactive | inactive | inactive | – | – | – | –
33 | CC(O)C1C(=O)N2C(C(=O)O)=C(SC3CNC(C(=O)N(C)C)C3)C(C)C12 (stereo not given) | inactive | inactive | inactive | inactive | – | – | – | –
34 | O=C1C=C(C2OC(CO)C(O)C2O)C(=O)N1 (stereo not given) | inactive | inactive | inactive | inactive | – | – | – | –
35 | C=C[C@H]1[C@H](O[C@@H]2O[C@H](CO)[C@@H](O)[C@H](O)[C@H]2O)OC=C2C(=O)OCC[C@]21O | inactive | inactive | inactive | inactive | – | – | – | –
36 | CC1=CCC(O)(C(C)C)CC1 (stereo not given) | inactive | inactive | inactive | inactive | – | – | – | –
37 | COc1ccc2cc1Oc1ccc(cc1)CC1c3cc(c(OC)cc3CCN1C)Oc1c(OC)c(OC)c(OC)c3c1C(C2)N(C)CC3 (stereo not given) | inactive | inactive | inactive | inactive | – | – | – | –
38 | COC(=O)c1ccc(N2CC3CNC(=O)C2(C(=O)OC)N3C)cc1 (stereo not given) | inactive | inactive | inactive | inactive | – | – | – | –
39 | CNc1ncnc2c1ncn2[C@@H]1O[C@H](CO)C(O)[C@H]1O (stereo not given in full) | inactive | inactive | inactive | inactive | – | – | – | –
40 | O=C1c2ccccc2C(=O)c2c(O)ccc(O)c21 | inactive | inactive | inactive | inactive | – | – | – | –

Row | Compound | Potency [1] | Potency [2] | Potency [3] | Potency [4] | activity change, negative = inhibition [1] | activity change, negative = reduced viability [2] | activity change, negative = lower viability [3] | activity change, negative = inhibition [4]
41 | COc1cc(C)c(C(=O)Oc2cc(C)c(C(=O)O)c(O)c2C)c(O)c1C(=O)O | inactive | inactive | inactive | inactive | – | – | – | –
42 | COC(=O)c1ccccc1OC | inactive | inactive | inactive | inactive | – | – | – | –
43 | COc1cc2cc(Oc3ccc4ccc(=O)oc4c3)c(=O)oc2cc1OC(C)=O | inactive | inactive | inactive | inactive | – | – | – | –
44 | C=CC(C)(C)O[C@@H]1O[C@H](CO)[C@@H](O)[C@H](O)[C@H]1O | inactive | inactive | inactive | inactive | – | – | – | –
45 | O=CN1CCCCC1 | inactive | inactive | inactive | inactive | – | – | – | –
46 | CC/C=C\CC/C=C/CO | inactive | inactive | inactive | inactive | – | – | – | –
47 | Cn1c2c(c(=O)c3ccccc31)C[C@@H](O)C(C)(C)O2 | inactive | inactive | inactive | inactive | – | – | – | –
48 | CO[C@H]1C=CCCC=CC(=O)O[C@H]([C@H](C)C(=O)CCCC2CC(=O)NC(=O)C2)C(C)=C[C@@H](C)[C@@H]1O | inactive | inactive | inactive | inactive | – | – | – | –
49 | CC1(C)C2CC[C@]3(C)C(CC=C4[C@@H]5C[C@@](C)(CO)[C@@H](O)C[C@]56C[C@@H](OC6=O)[C@]43C)[C@@]2(C)CC[C@@H]1O (stereo not given in full) | inactive | inactive | inactive | inactive | – | – | – | –
50 | CCCCCCCCCCCCC(=O)CCCCC(=O)O | inactive | inactive | inactive | inactive | – | – | – | –
51 | C/C=C(/C)C(=O)O[C@@H]1[C@H](OC(=O)C=C(C)C)c2c(ccc3ccc(=O)oc23)OC1(C)C | inactive | inactive | inactive | inactive | – | – | – | –
52 | CC(=O)Oc1ccc2c(=O)c(-c3ccccc3)c(C)oc2c1 | inactive | inactive | inactive | inactive | – | – | – | –
53 | O=C(/C=C/c1ccc(O)c(O)c1)O[C@@H]1C[C@](O)(C(=O)O)C[C@@H](O)[C@H]1O | inactive | inactive | inactive | inactive | – | – | – | –
54 | Nc1nc2c(ncn2[C@@H]2O[C@H](COP(=O)(O)OP(=O)(O)OP(=O)(O)O)[C@@H](O)C2O)c(=O)[nH]1 (stereo not given in full) | inactive | inactive | inactive | inactive | – | – | – | –
55 | COC(=O)c1ccc(=O)c2nc3/c(=C/O)c(O)cc(=O)c3[nH]c12 | inactive | inactive | inactive | inactive | – | – | – | –
56 | C=C[C@@]1(C)CC(=O)[C@]2(O)[C@@]3(C)[C@@H](O)CCC(C)(C)[C@@H]3[C@H](OC(C)=O)[C@H](O)[C@@]2(C)O1 | inactive | inactive | inactive | inactive | – | – | – | –
57 | Nc1ncnc2c1c(-c1cnc3[nH]ccc3c1)nn2C1CCCC1 | 6.85 µM (active) | 1.72 µM (active) | 2.17 µM (active) | 6.11 µM (active) | – | – | – | –
58 | Cc1ccc2ccccc2n1 | inactive | inactive | inactive | inactive | – | – | – | –
59 | CCCCCCCCCCCCOC(C)=O | inactive | inactive | inactive | inactive | – | – | – | –
60 | C#C[C@]1(O)CC[C@H]2[C@@H]3CCC4=Cc5oncc5CC4(C)[C@H]3CCC21C (stereo not given in full) | inactive | inactive | inactive | inactive | – | – | – | –
